{"source": "PubChem BioAssay AID504454", "about": "(NMMLSC, 2011)", "note": "Among all 340,000 compounds or so, about 1,400 (0.41%) were called active. For the sample, actives were picked, then their nearest neighbours and some compounds at random. Unmarked numbers belong to inactive results.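 Rule for the calls: active = response above a set limit, near 3 SD of response in nonfluorescent compounds (cut at about 42% in these data); inactive = the rest.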"}
{"target": "Beta-2 adrenergic receptor (Homo sapiens) (UniProt P07550)", "sequence (P07550 whole entry, looked up)": "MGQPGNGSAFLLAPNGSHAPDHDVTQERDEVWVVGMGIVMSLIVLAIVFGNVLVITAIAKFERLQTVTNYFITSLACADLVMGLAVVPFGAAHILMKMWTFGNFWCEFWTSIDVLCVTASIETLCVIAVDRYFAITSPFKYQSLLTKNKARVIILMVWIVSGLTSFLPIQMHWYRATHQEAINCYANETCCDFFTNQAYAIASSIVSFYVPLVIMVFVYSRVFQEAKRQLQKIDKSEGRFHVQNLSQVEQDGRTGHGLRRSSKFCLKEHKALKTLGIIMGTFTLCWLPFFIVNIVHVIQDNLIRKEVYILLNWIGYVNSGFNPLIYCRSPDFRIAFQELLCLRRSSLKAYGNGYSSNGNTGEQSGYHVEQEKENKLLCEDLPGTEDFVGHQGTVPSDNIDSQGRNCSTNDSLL", "test": "agonist-induced loss of surface beta2AR – cell-based, FAP fluorogen, flow cytometry, primary screen (AID 504454)", "settings": "Am2.2-beta2AR cells, FAP receptor internalization, hits give high values, concentration not given here"}
{"smiles": "Cc1cc(N2CCOCC2)nc(-c2ccc(Br)cc2)n1", "response": "-1.94%"}
{"smiles": "CCN1CCC(O)(/C=C/c2ccc(C)cc2)C(C(=O)/C=C/c2ccc(C)cc2)C1", "note": "(stereo not drawn)", "response": "52.9% (active)"}
{"smiles": "CCCCNc1c(-c2ccc(OC)c(Sc3ccc(OC)cc3)c2)nc2ccc(Cl)cn12", "response": "23%"}
{"smiles": "NC(=O)C1(N2CCCC2)CCN(Cc2ccccc2)CC1", "response": "-1.07%"}
{"smiles": "CCOC(=O)C1CCCN(C(=O)/C=C/c2ccc(OC)cc2)C1", "note": "(stereo not drawn)", "response": "0.35%"}
{"smiles": "NC(=O)c1ccsc1NC(=O)COC(=O)Cc1n[nH]c(=O)c2ccccc12", "response": "-0.52%"}
{"smiles": "CC(Cc1cccs1)NC(=O)c1cccc(Cl)c1", "note": "(stereo not drawn)", "response": "5.14%"}
{"smiles": "O=C1C2C3C=CC(C4CC34)C2C(=O)N1/N=C/c1ccc(-c2ccccc2[N+](=O)[O-])o1", "note": "(stereo not drawn)", "response": "42.1% (active)"}
{"smiles": "O=[N+]([O-])/C=C/c1ccc2c(ccn2Cc2ccccc2)c1", "response": "48.2% (active)"}
{"smiles": "CC(C)c1ccc(NC(=O)[C@@H](NC(=O)N2CC(=O)Nc3ccccc32)C(C)C)cc1", "response": "-13%"}
{"smiles": "C=CCNC(=O)C1CC=CCC1C(=O)O", "note": "(stereo not drawn)", "response": "-0.29%"}
{"smiles": "NC(=O)C1CCN(C(=O)/C(=C/c2ccco2)NC(=O)c2ccccc2)CC1", "response": "1.8%"}
{"smiles": "CSc1ccc(CCNC(=O)C2CCN(c3nnc(-n4cccc4)s3)CC2)cc1", "response": "77.9% (active)"}
{"smiles": "CC(=O)Nc1ccc(S(=O)(=O)N(C)c2nc3ccccc3nc2Cl)cc1", "response": "0.46%"}
{"smiles": "Cc1cccc(C=CC(=O)c2ccc(Cl)cc2)c1", "response": "0.41%"}
{"smiles": "COC(=O)c1[nH]c2ccc(Br)cc2c1NC(=O)Oc1ccccc1", "response": "43.5% (active)"}
{"smiles": "CCOC(=O)/C(C#N)=C/c1ccc(OCC(=O)Nc2ccccc2)c(OC)c1", "response": "46.3% (active)"}
{"smiles": "CC(=O)Nc1ccc(NC(=O)COC(=O)c2ccccc2C(=O)c2ccccc2)cc1", "response": "-9.28%"}
{"smiles": "COc1cc(/C=C2/C(=O)ON=C2C)ccc1OCc1cccc(F)c1", "response": "105% (active)"}
{"smiles": "COC(=O)N/N=C/c1cn(CCCOc2ccc(C)cc2)c2ccccc12", "response": "105% (active)"}
{"smiles": "COc1cc(C(=O)NCc2ccncc2)cc(Br)c1OCc1ccccc1", "response": "7.17%"}
{"smiles": "Nc1cc(N2CCCCCC2)c2nonc2c1[N+](=O)[O-]", "response": "7.26%"}
{"smiles": "COc1ccc(C[C@H]2CN3C(=NC[C@H]3C)N2CCNC(=O)CCC2CCCCC2)cc1", "response": "8.82%"}
{"smiles": "COc1cc(C2C3=C(CCCC3=O)OC3=C2C(=O)CCC3)ccc1OCC(=O)Nc1ccccc1", "response": "3.2%"}
{"smiles": "CCCCN(CC)C(=O)C1CCCN(S(=O)(=O)c2cccc3nsnc23)C1", "note": "(stereo not drawn)", "response": "-4.41%"}
{"smiles": "COc1ccc(OC)c(CCNC(=O)CCn2ccc3cc(S(=O)(=O)N4CCCC4)ccc32)c1", "response": "1.18%"}
{"smiles": "CCOC(=O)c1c(-c2ccccc2)oc2cc(Br)c(O)cc12", "response": "-5.83%"}
{"smiles": "CCCCN(C(=O)c1ccc(OC(F)(F)F)cc1)c1c(N)n(CCC)c(=O)[nH]c1=O", "response": "7.36%"}
{"smiles": "CSCCNC(=O)c1ccc2nc(Cc3ccccc3F)oc2c1", "response": "1.28%"}
{"smiles": "CCOc1cc(C)c(S(=O)(=O)NCc2ccccn2)cc1C", "response": "-7.14%"}
{"smiles": "O=C(NC1=CC(=O)c2ccccc2C1=O)c1ccccc1", "response": "84% (active)"}
{"smiles": "Cc1nc2ccccc2c(C)c1C(=O)c1ccc(F)cc1", "response": "1.92%"}
{"smiles": "COc1ccc(N2C(=O)CC(Sc3n[nH]c(-c4ccc(C)cc4)n3)C2=O)cc1", "note": "(stereo not drawn)", "response": "1.89%"}
{"smiles": "COc1cc(/C=C2\\SC(=O)NC2=O)ccc1OCc1ccc(Cl)nc1", "response": "12.6%"}
{"smiles": "COc1ccc(-n2c(=O)[nH]c3cc(C(=O)NCCc4ccc(OC)c(OC)c4)ccc3c2=O)c(OC)c1", "response": "2.93%"}
{"smiles": "Cc1ccc(SCC(=O)N2CCN(c3ccc(F)cc3)CC2)cc1", "response": "-23.7%"}
{"smiles": "CCC(c1nnc(SCC(=O)NNC(=O)c2ccccc2)n1Cc1ccccc1)N(C)C", "note": "(stereo not drawn)", "response": "-7.18%"}
{"smiles": "COc1ccc(C2=Nn3c(nnc3-c3ccccc3OC)SC2)cc1OC1CCCC1", "response": "29.8%"}
{"smiles": "CCCN(Cc1cc2cccc(C)c2[nH]c1=O)S(C)(=O)=O", "response": "9.7%"}
{"smiles": "Cc1nn(Cc2ccccc2)c(C)c1C(=O)N1CCN(CC(=O)Nc2ccccc2Cl)CC1", "response": "4.22%"}
{"smiles": "Cc1ccc(NC(=O)COC(=O)C2C3CC4OC(=O)C2C4C3)cc1Cl", "note": "(stereo not drawn)", "response": "5.53%"}
{"smiles": "Cc1ccc(Sc2cc(N3CCOCC3)nc(-c3ccccc3)n2)cc1", "response": "42.7% (active)"}
{"smiles": "COc1ccc2ccccc2c1CNc1nnnn1C", "response": "-4.52%"}
{"smiles": "COC(=O)C1(C)NC(c2ccc(F)cc2)C2C(=O)N(c3ccccc3)C(=O)C21", "note": "(stereo not drawn)", "response": "1.51%"}
{"smiles": "CCOC(=O)c1cnc2c(c(C)nn2CC)c1Cl", "response": "0.74%"}
{"smiles": "CCOC(=O)C1CCN(CC(=O)Nc2ccc(OC)c(S(=O)(=O)N3CCCCC3)c2)CC1", "response": "11.9%"}
{"smiles": "C=CCOc1ccc(/C=C2/C(=O)ON=C2C)cc1OCC", "response": "4.94%"}
{"smiles": "C#CCOCCOCCOCCNc1nc(N2CCN(C(=O)CCCCCCCCCCNC(=O)Cn3cc(CCCCCN)nn3)CC2)nc(N2CCN(C(=O)CCCCCCCCCCNC(=O)[C@H](CO)n3cc(CCCSC)nn3)CC2)n1", "response": "64.5% (active)"}
{"smiles": "O=C1c2ccccc2C(=O)N1CCC#Cc1ccc2cc(C3(O)CCCCC3)oc(=O)c2c1", "response": "5.43%"}
{"smiles": "CCCCNc1c(-c2cccc(Sc3ccc(OC)cc3)c2)nc2ccccn12", "response": "45% (active)"}
{"smiles": "O=C(CN1CCN(c2cccc(Cl)c2)CC1)Nc1ccc(S(=O)(=O)N2CCOCC2)cc1", "response": "-2.92%"}
{"smiles": "COc1ccc(S(=O)(=O)N2CCCC(C(=O)NCCCn3ccnc3)C2)cc1OC", "note": "(stereo not drawn)", "response": "10.8%"}
{"smiles": "Cc1ccc(C(=O)N/C(=C\\c2ccco2)C(=O)N2CCSCC2)cc1C", "response": "-0.71%"}
{"smiles": "Clc1cccc(-c2nc(NCC3CCCO3)c3ccccc3n2)c1", "note": "(stereo not drawn)", "response": "-5.27%"}
{"smiles": "Cc1ccc(NC(=O)COc2ccc(/C=C3/NC(=O)NC3=O)cc2)cc1", "response": "7.62%"}
{"smiles": "C#CCOCCOCCOCCNc1nc(N2CCN(C(=O)CCCCCCCCCCNC(=O)[C@H]([C@@H](C)CC)n3cc(CCCCN=C(N)N)nn3)CC2)nc(N2CCN(C(=O)CCCCCCCCCCNC(=O)[C@H](CO)n3cc(CCCSC)nn3)CC2)n1", "response": "96.3% (active)"}
{"smiles": "CCCN(CCc1ccccc1)C1CCc2c(O)cccc2C1", "note": "(stereo not drawn)", "response": "56.8% (active)"}
{"smiles": "O=C(NCCCn1ccnc1)Nc1ccc(Cl)cc1Cl", "response": "-0.95%"}
{"smiles": "COc1ccc(Cl)cc1N(CC(=O)N/N=C/c1ccc(OCC(N)=O)cc1)S(C)(=O)=O", "response": "-3.08%"}
{"smiles": "CCc1nc(N2CCN(C(C)=O)CC2)c2c3c(sc2n1)CCCC3", "response": "-8.93%"}
{"smiles": "CCC(C)(C)NC(=O)CN(C(=O)C(=O)Nc1ccc2c(c1)OCCO2)C(C)(C)CC", "response": "0.65%"}
{"smiles": "Cc1cc(C)c(C2C3=C(Nc4c2c(C)nn4-c2ccccn2)c2ccccc2C3=O)c(C)c1", "note": "(stereo not drawn)", "response": "69.5% (active)"}
{"smiles": "O=C(O)CCn1c(O)c(C=C2N=c3ccccc3=N2)sc1=S", "response": "-0.19%"}
